Measurements as given in the supplement of paper PMC10849652.
About 8,800 targets were measured; listed, in parts, are those with a hit and a random draw of the rest. About 0.5% of all pairs of compound and target were hits.

Columns and labels:
Experiment in all cases: log2 fold change, soluble protein after heating vs DMSO (PISA); higher = thermal stabilisation; K562 lysate, 10 uM; active = over 0.2 and 3.5 SD of the protein, either way, in both replicates (recomputed)
alvocidib = compound: CN1CC[C@H](c2c(O)cc(O)c3c(=O)cc(-c4ccccc4Cl)oc23)[C@H](O)C1 [alvocidib]
Procedure, shortened: (§1)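 The values are log-two fold changes in thermal stability compared with solvent controls and come from duplicates. They were obtained by TMTpro 16plex LC-MS/MS, with channel sums equalised, on the supernatant after 21,000xg for 90 min. That supernatant came from crude K562 extract at 1 mg/mL protein treated with 10 μM compound for 30 min, heated for 3 min across 48°C-58°C, pooled and brought to 0.5% NP-40 at 4°C.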

Tubastatin A = compound: CN1CCc2c(c3ccccc3n2Cc2ccc(C(=O)NO)cc2)C1 [Tubastatin A]
Procedure, shortened: as §1

[1] = compound: CNC(=O)C1=CC=CC=C1NC2=NC(=NC=C2Cl)NC3=C(C=C(C=C3)N4CCOCC4)OC
Procedure, shortened: as §1

defactinib = compound: CNC(=O)c1ccc(Nc2ncc(C(F)(F)F)c(NCc3nccnc3N(C)S(C)(=O)=O)n2)cc1 [defactinib]
Procedure, shortened: as §1

[2] = compound: CNc1nc(-c2ccc3c(N)n[nH]c3c2)cc(N2C[C@@H](C(=O)NC3CCCCC3)CC[C@H]2C)n1
Procedure, shortened: as §1

encorafenib = compound: COC(=O)N[C@@H](C)CNc1nccc(-c2cn(C(C)C)nc2-c2cc(Cl)cc(NS(C)(=O)=O)c2F)n1 [encorafenib]
Procedure, shortened: as §1

[3] = compound: COC(=O)[C@H](CCSC)NC(=O)C1=C(C=C(C=C1)NC[C@H](CS)N)C2=CC=CC=C2
Procedure, shortened: as §1

alisertib = compound: COc1cc(Nc2ncc3c(n2)-c2ccc(Cl)cc2C(c2c(F)cccc2OC)=NC3)ccc1C(=O)O [alisertib]
Procedure, shortened: as §1

[4] = compound: COc1cc2nc(-c3cc(F)ccc3O)nc(N[C@@H]3CNC[C@H]3C(C)(C)O)c2cc1OC
Procedure, shortened: as §1

gefitinib = compound: COc1cc2ncnc(Nc3ccc(F)c(Cl)c3)c2cc1OCCCN1CCOCC1 [gefitinib]
Procedure, shortened: as §1

Measured: log2 fold change

MORF4L1 isoform 2 (UniProt Q9UBU8)
Chain of UniProt Q9UBU8 (Q9UBU8 whole entry, looked up): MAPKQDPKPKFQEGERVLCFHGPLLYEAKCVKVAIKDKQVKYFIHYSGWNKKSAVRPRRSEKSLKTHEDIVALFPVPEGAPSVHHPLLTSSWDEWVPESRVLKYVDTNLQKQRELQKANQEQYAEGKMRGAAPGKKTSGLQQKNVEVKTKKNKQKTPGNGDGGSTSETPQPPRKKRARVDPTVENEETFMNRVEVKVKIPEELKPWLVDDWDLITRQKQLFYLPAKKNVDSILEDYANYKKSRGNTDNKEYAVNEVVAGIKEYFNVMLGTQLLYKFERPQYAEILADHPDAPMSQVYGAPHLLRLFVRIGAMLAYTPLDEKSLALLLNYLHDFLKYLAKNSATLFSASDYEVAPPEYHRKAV
active: [2] 0.247
inactive: alvocidib -0.01 | Tubastatin A 0.001 | [1] -0.001 | defactinib -0.005 | encorafenib -0.023 | [3] -0.021 | alisertib 0.045 | [4] 0.044 | gefitinib 0.008

MACO1 (UniProt Q8N5G2)
inactive: alvocidib -0.003 | Tubastatin A -0.003 | [1] -0.012 | defactinib 0.01 | [2] 0.119 | encorafenib -0.101 | [3] -0.016 | alisertib -0.024 | [4] -0.005 | gefitinib 0.04

MCMBP (UniProt Q9BTE3)
inactive: alvocidib 0.035 | Tubastatin A -0.078 | [1] 0.029 | defactinib 0.041 | [2] -0.003 | encorafenib -0.001 | [3] 0.074 | alisertib 0.005 | [4] 0 | gefitinib 0.011

MON2 isoform 5 (UniProt Q7Z3U7)
inactive: alvocidib 0.003 | Tubastatin A -0.149 | [1] 0.018 | defactinib 0.023 | [2] -0.014 | encorafenib 0.034 | [3] -0.035 | alisertib -0.004 | [4] 0 | gefitinib 0.005

MRPL15 (UniProt Q9P015)
inactive: alvocidib -0.122 | Tubastatin A 0.022 | [1] -0.014 | defactinib -0.011 | [2] 0.088 | encorafenib 0.053 | [3] -0.013 | alisertib 0.006 | [4] -0.014 | gefitinib -0.027

MAPK9 (UniProt P45984)
active: [1] 0.44
inactive: alvocidib 0.028 | Tubastatin A -0.064 | defactinib 0.056 | [2] 0.006 | encorafenib 0.17 | [3] -0.019 | alisertib -0.021 | [4] 0.006 | gefitinib 0.027

MAPK6 (UniProt Q16659)
inactive: alvocidib 0.133 | Tubastatin A -0.086 | [1] 0.115 | defactinib 0.049 | [2] -0.023 | encorafenib -0.037 | [3] -0.092 | alisertib -0.001 | [4] 0.072 | gefitinib 0.113

LAP3 (UniProt P28838)
Chain of UniProt P28838 (P28838 whole entry, looked up): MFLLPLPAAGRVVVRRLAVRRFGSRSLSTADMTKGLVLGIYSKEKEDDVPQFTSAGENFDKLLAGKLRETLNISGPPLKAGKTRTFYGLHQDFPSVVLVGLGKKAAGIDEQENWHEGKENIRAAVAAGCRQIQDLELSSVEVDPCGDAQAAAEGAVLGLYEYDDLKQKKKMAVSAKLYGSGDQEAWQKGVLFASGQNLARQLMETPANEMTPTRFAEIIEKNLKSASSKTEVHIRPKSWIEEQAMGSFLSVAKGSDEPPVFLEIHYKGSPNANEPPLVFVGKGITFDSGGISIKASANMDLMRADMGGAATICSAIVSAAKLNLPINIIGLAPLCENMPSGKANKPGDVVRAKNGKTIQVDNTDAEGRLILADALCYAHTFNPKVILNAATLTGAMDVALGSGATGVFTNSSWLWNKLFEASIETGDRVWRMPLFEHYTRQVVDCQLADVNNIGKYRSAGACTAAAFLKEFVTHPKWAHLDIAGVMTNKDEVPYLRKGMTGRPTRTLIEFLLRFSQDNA
inactive: alvocidib -0.249 | Tubastatin A 0.082 | [1] 0.069 | defactinib -0.063 | [2] 0.191 | encorafenib 0.006 | [3] 0.004 | alisertib -0.02 | [4] 0.038 | gefitinib -0.004

MCU (UniProt Q8NE86)
inactive: alvocidib 0.011 | Tubastatin A 0.045 | [1] 0.026 | defactinib 0.037 | [2] -0.067 | encorafenib 0.016 | [3] -0.035 | alisertib 0.01 | [4] -0.063 | gefitinib -0.091

MICU1 isoform 3 (UniProt Q9BPX6)
inactive: alvocidib 0.092 | Tubastatin A -0.065 | [1] 0 | defactinib 0.026 | [2] -0.061 | encorafenib -0.037 | [3] -0.05 | alisertib -0.025 | [4] -0.063 | gefitinib 0.023

MAPK1 (UniProt P28482)
inactive: alvocidib 0.051 | Tubastatin A 0.061 | defactinib 0.091 | [2] -0.007 | encorafenib -0.062 | [3] 0.031 | alisertib -0.038 | [4] 0.043 | gefitinib 0.014
active: [1] 0.242

MGAT5 (UniProt Q09328)
inactive: alvocidib 0.056 | Tubastatin A -0.009 | [1] -0.011 | [2] -0.026 | encorafenib 0.006 | [3] -0.095 | alisertib 0.025 | [4] 0.054 | gefitinib -0.064
active: defactinib -0.337

MORC2 (UniProt Q9Y6X9)
Chain of UniProt Q9Y6X9 (Q9Y6X9 whole entry, looked up): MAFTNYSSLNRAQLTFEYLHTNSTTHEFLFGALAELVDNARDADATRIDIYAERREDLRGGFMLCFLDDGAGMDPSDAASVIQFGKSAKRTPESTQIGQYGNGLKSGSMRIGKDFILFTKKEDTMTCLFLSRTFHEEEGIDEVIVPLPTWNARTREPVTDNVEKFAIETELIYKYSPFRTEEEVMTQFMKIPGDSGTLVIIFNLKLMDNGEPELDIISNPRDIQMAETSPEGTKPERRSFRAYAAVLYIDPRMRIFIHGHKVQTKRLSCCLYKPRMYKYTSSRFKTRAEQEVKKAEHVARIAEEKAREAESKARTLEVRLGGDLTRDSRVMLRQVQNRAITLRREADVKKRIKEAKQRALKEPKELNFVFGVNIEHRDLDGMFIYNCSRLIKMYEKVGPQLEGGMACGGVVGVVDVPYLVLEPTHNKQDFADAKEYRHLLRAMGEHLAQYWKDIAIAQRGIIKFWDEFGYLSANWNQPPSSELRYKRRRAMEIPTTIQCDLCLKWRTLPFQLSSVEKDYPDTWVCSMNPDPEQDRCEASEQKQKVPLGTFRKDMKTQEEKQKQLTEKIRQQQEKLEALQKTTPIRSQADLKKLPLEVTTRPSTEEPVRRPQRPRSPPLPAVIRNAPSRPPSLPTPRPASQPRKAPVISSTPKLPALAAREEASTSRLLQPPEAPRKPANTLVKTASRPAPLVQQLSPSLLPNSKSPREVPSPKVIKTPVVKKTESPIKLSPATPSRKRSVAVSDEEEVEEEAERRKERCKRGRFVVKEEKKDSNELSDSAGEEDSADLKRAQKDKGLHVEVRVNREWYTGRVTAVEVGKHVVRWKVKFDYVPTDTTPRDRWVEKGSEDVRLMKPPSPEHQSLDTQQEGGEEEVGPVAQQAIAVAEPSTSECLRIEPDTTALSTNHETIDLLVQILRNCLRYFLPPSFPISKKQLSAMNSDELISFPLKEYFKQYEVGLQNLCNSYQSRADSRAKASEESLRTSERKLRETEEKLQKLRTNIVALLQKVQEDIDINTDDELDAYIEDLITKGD
inactive: alvocidib 0.018 | Tubastatin A -0.095 | [1] 0 | defactinib 0.013 | [2] -0.012 | encorafenib 0.02 | [3] 0.025 | alisertib 0.001 | [4] -0.008 | gefitinib -0.02

MAPKAPK3 (UniProt Q16644)
inactive: alvocidib 0.038 | Tubastatin A -0.125 | [1] 0.015 | defactinib 0.033 | [2] -0.11 | encorafenib -0.015 | [3] 0.055 | alisertib -0.055 | [4] 0.006 | gefitinib 0.148

MAD2L2 (UniProt Q9UI95)
Chain of UniProt Q9UI95 (Q9UI95 whole entry, looked up): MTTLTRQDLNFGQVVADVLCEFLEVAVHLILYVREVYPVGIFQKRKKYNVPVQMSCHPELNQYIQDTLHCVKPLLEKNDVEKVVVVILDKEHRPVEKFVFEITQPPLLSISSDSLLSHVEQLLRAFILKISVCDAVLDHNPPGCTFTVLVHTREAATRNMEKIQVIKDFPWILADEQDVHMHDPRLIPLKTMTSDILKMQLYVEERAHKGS
inactive: alvocidib -0.026 | Tubastatin A 0.051 | [1] 0.033 | defactinib 0.06 | [2] 0.064 | encorafenib -0.069 | [3] 0.022 | alisertib 0.04 | [4] 0.135 | gefitinib -0.006

MAP2K3 isoform 3 (UniProt P46734)
inactive: alvocidib 0.05 | Tubastatin A -0.066 | [1] 0.139 | defactinib 0.017 | [2] -0.055 | encorafenib -0.011 | [3] 0.169 | alisertib 0 | [4] -0.171 | gefitinib -0.087

LAS1L (UniProt Q9Y4W2)
inactive: alvocidib -0.015 | Tubastatin A -0.127 | [1] -0.024 | defactinib -0.02 | [2] 0.016 | encorafenib -0.04 | [3] 0.06 | alisertib -0.011 | [4] 0.01 | gefitinib -0.013

MRPL28 (UniProt Q13084)
inactive: alvocidib 0.261 | Tubastatin A -0.074 | [1] -0.11 | defactinib 0.039 | [2] 0.001 | encorafenib 0.026 | [3] -0.026 | alisertib 0.045 | [4] -0.02 | gefitinib 0.072

MED14 (UniProt O60244)
inactive: alvocidib -0.017 | Tubastatin A -0.068 | [1] 0.051 | defactinib -0.008 | [2] 0.015 | encorafenib 0.012 | [3] 0.003 | alisertib -0.028 | [4] -0.018 | gefitinib 0.001

KIF21A isoform 5 (UniProt Q7Z4S6)
Chain of UniProt Q7Z4S6 (Q7Z4S6 whole entry, looked up): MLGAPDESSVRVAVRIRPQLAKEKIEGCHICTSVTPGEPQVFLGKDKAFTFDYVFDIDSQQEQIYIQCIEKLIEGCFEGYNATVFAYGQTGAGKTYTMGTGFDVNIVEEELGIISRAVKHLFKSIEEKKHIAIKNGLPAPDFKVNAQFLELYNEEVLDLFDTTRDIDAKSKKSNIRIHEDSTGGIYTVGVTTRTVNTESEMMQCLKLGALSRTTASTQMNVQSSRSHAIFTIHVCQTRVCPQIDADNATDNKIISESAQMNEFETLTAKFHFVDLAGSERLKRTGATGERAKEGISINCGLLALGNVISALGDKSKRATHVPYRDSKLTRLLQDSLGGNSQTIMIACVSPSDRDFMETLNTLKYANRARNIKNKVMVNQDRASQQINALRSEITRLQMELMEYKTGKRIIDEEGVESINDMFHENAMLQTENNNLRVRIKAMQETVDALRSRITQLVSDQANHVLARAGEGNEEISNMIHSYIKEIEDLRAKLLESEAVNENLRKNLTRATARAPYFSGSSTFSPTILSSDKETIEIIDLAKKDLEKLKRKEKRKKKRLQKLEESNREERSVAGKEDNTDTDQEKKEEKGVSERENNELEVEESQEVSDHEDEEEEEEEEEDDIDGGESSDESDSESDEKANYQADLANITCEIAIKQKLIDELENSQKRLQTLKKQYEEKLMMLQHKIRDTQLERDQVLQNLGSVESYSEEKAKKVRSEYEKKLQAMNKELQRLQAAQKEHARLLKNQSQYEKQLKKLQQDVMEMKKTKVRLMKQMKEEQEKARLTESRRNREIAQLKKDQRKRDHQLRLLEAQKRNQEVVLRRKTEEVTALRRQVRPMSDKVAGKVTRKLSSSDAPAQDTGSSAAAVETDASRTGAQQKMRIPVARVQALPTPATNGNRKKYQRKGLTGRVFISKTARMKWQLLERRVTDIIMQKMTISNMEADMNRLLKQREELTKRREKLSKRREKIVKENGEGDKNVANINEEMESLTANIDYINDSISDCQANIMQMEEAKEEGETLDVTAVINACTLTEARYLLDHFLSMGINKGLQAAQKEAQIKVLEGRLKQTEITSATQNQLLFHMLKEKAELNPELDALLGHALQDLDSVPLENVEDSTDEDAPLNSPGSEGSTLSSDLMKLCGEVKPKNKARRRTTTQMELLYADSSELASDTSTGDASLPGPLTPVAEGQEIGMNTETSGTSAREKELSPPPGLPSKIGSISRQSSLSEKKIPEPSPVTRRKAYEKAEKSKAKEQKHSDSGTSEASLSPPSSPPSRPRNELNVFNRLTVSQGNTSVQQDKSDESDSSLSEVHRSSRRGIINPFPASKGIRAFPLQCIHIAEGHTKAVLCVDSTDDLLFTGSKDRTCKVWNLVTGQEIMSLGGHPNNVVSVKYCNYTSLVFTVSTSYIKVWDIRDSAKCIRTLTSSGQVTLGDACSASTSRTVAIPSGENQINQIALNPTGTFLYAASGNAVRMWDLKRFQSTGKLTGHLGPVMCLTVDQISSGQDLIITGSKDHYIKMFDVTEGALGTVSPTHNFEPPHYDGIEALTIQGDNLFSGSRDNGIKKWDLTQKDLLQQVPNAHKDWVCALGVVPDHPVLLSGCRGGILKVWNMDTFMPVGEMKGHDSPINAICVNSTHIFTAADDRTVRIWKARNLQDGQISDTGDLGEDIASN
inactive: alvocidib 0.106 | Tubastatin A -0.066 | [1] 0.022 | defactinib 0.007 | [2] 0.008 | encorafenib -0.016 | [3] 0.09 | alisertib -0.033 | [4] -0.002 | gefitinib -0.012

MAP2K1 (UniProt Q02750)
Chain of UniProt Q02750 (Q02750 whole entry, looked up): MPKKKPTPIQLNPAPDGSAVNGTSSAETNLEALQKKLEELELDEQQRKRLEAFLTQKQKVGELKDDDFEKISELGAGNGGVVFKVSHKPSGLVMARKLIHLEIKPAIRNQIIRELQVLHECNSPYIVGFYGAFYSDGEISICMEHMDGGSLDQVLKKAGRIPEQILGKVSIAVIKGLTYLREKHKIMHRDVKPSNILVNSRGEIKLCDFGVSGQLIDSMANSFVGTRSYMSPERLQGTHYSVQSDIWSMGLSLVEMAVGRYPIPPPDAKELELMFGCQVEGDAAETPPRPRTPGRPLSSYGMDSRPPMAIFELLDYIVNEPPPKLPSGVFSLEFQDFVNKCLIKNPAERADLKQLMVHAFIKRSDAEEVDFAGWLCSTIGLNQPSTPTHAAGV
inactive: alvocidib 0.06 | Tubastatin A -0.011 | [1] 0.066 | defactinib 0.013 | [2] 0.028 | encorafenib -0.07 | [3] -0.063 | alisertib -0.036 | [4] 0.021 | gefitinib 0.029

KLHL36 (UniProt Q8N4N3)
inactive: alvocidib 0.046 | Tubastatin A 0.04 | [1] -0.032 | defactinib 0.039 | [2] 0.017 | encorafenib 0.031 | [3] -0.078 | alisertib 0.032 | [4] -0.009 | gefitinib -0.074

LIG3 (UniProt P49916)
inactive: alvocidib -0.017 | Tubastatin A -0.142 | [1] 0.007 | defactinib 0.006 | [2] -0.002 | encorafenib 0.023 | [3] 0.121 | alisertib -0.009 | [4] -0.008 | gefitinib -0.015

MAT2B (UniProt Q9NZL9)
inactive: alvocidib -0.028 | Tubastatin A 0.063 | [1] -0.013 | defactinib 0.003 | [2] -0.01 | encorafenib -0.009 | [3] -0.006 | alisertib 0.032 | [4] 0.016 | gefitinib -0.006

MPZL1 (UniProt O95297)
inactive: alvocidib -0.01 | Tubastatin A 0.048 | [1] -0.014 | defactinib 0.01 | [2] 0.028 | encorafenib 0.045 | [3] -0.082 | alisertib 0.007 | [4] 0.012 | gefitinib 0.016

LZTR1 (UniProt Q8N653)
Chain of UniProt Q8N653 (Q8N653 whole entry, looked up): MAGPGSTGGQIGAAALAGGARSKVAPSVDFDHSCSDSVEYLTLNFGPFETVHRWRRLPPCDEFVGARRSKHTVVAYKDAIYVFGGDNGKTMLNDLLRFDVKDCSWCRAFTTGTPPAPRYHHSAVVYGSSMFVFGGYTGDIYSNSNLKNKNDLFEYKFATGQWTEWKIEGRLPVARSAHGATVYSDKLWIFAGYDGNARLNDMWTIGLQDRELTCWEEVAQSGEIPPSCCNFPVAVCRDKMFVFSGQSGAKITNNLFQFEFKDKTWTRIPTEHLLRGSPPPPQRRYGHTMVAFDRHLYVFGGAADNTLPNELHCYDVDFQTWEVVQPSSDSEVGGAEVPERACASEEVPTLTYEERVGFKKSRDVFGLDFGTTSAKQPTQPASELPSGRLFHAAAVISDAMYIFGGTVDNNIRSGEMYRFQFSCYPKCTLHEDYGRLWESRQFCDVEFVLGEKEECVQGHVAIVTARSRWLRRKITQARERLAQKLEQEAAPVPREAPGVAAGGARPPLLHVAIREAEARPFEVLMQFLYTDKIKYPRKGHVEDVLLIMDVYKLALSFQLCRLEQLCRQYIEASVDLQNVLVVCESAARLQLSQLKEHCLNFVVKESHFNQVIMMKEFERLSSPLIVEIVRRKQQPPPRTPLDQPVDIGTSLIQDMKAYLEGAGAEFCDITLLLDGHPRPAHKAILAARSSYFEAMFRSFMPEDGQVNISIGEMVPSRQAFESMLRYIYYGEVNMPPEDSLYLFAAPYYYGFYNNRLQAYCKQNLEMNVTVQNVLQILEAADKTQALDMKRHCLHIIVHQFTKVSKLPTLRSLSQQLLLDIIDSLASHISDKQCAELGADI
inactive: alvocidib 0.178 | Tubastatin A -0.168 | [1] -0.001 | defactinib -0.036 | [2] -0.012 | encorafenib -0.039 | [3] 0.174 | alisertib -0.047 | [4] 0.137 | gefitinib 0.091

MICB, A0A140T979
inactive: alvocidib 0.01 | Tubastatin A -0.005 | [1] -0.09 | defactinib 0.021 | [2] 0.084 | encorafenib -0.027 | alisertib -0.043 | gefitinib -0.012
active: [3] -0.506 | [4] 0.804

MAPK14 (UniProt Q16539)
inactive: alvocidib 0.007 | Tubastatin A -0.203 | [1] 0.38 | defactinib -0.053 | [2] -0.043 | encorafenib 0.488 | [3] 0.314 | alisertib -0.144 | [4] 0.011 | gefitinib 0.295

MAPKAPK5 (UniProt Q8IW41)
inactive: alvocidib 0.055 | Tubastatin A 0 | [1] 0.006 | defactinib 0.003 | [2] -0.089 | encorafenib -0.074 | [3] -0.125 | alisertib -0.006 | [4] 0.01 | gefitinib 0.019

LDAH isoform 2 (UniProt Q9H6V9)
inactive: alvocidib 0.003 | Tubastatin A -0.124 | [1] -0.012 | defactinib 0.012 | [2] -0.027 | encorafenib -0.03 | [3] 0.048 | alisertib 0 | [4] -0.036 | gefitinib 0.004
